Some test systems named below: NCI-H23 lung; NCI-H226 lung; NCI-H322M lung; HOP-62 NSCLC; NCI-H460 lung; HOP-92 NSCLC; NCI-H522 lung; A549/ATCC NSCLC; 786-0 renal; COLO 205 colon; DU-145 prostate; K-562 leukemia; MALME-3M melanoma; MDA-MB-231 breast; RXF 393 renal; SF-268 CNS; SF-295 CNS; SF-539 CNS; UACC-257 melanoma; M14 melanoma.
Common to all, as to test: NCI-60 one-dose screen, 48 h (100 = growth as untreated, 0 = no growth, -100 = all killed)
Details in all cases: 10 µM unless noted

For eight compounds, growth results are on record in PubChem BioAssay (NCI).

About 83,000 compounds went through this panel and 20% of them were active in at least one assay; those are over-represented in the sample as a whole.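 The endpoint reported here, percent growth, reads 100 for growth as untreated, 0 for no net growth and -100 for all cells dead.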 A number with no mark means an inactive call. Calls of active or inactive are those of the source. The calls were made as follows: active = growth percent below 10; inactive = the rest.

As for `Cc1ccc(-c2cc3c(cc2O)C2CCCCC2(N2CCOCC2)O3)cc1` (stereo not given), the growth in the assay on NCI-H23 lung is 94.8%; in the assay on NCI-H226 lung, 108%; in the assay on NCI-H322M lung, 101%; with HOP-62 NSCLC it was 110%; in the assay on NCI-H460 lung, 103%; in the assay on HOP-92 NSCLC it was 85.7%. Moreover, the growth with NCI-H522 lung was 82.7%; with A549/ATCC NSCLC it was 96.1%; in the assay on 786-0 renal, 108%; with COLO 205 colon, 113%; in the assay with DU-145 prostate, 106%; with K-562 leukemia it was 89.1%. The growth with MALME-3M melanoma was 101%; with MDA-MB-231 breast, 114%; with RXF 393 renal it was 90.6%; in the assay with SF-268 CNS, 97.2%; in the assay on SF-295 CNS it was 103%; with SF-539 CNS, 105%. Besides, the growth is 102% in the assay on UACC-257 melanoma and 92.5% with M14 melanoma.

In the case of `CCN(CC)CCN1C(=O)c2c(c(C)c3c(oc4cc(O)ccc43)c2C)C1=O`, the growth in the assay on NCI-H23 lung was 92.7%; with NCI-H226 lung it was 29.2%; in the assay with NCI-H322M lung, 89.1%; with HOP-62 NSCLC, 93.1%; in the assay on NCI-H460 lung it was -69% (active); with HOP-92 NSCLC it was 72.1%. For the same compound, the growth in the assay with NCI-H522 lung is -37.1% (active); in the assay on A549/ATCC NSCLC, -65.3% (active); in the assay on 786-0 renal it was -80.9% (active); in the assay with COLO 205 colon, 12.8%; with DU-145 prostate, -89.2% (active); in the assay with K-562 leukemia, -58.5% (active). Moreover, the growth in the assay on MALME-3M melanoma is 84.2%; in the assay with MDA-MB-231 breast it was -68.7% (active); in the assay with RXF 393 renal, 79.4%; with SF-268 CNS, 74.5%; with SF-295 CNS, 103%; with SF-539 CNS, 90.8%. In addition, the values for the growth with UACC-257 melanoma and in the assay with M14 melanoma were 97.7% and -79.3% (active), respectively.

On to `CCN(CC)c1ccc(C(=O)c2ccc(N(CC)CC)cc2)cc1`, for which the growth is 3.77% (active) in the assay with NCI-H23 lung; 48.5% in the assay with NCI-H226 lung; 54.7% with NCI-H322M lung; 29.2% in the assay on HOP-62 NSCLC; 6.72% (active) in the assay on NCI-H460 lung; 51.2% with HOP-92 NSCLC. For the same compound, the growth in the assay on NCI-H522 lung was 3.66% (active); in the assay with A549/ATCC NSCLC, 31.9%; with 786-0 renal, 4.16% (active); with COLO 205 colon it was -29% (active); in the assay on DU-145 prostate it was 20.2%; in the assay with K-562 leukemia, 14.7%. For the same compound, the growth in the assay with MALME-3M melanoma was 67.2%; in the assay on MDA-MB-231 breast, 18.4%; in the assay on RXF 393 renal, -36.5% (active); with SF-268 CNS it was 45.6%; in the assay with SF-295 CNS, 11%; with SF-539 CNS, 0.464% (active). Also, the growth is 76.2% with UACC-257 melanoma and 0.748% (active) in the assay on M14 melanoma.

On to `N#C/C(=C\c1ccc(-c2ccccc2F)o1)c1nc(-c2ccco2)cs1`, for which the growth was 85.5% in the assay on NCI-H23 lung; 80.9% with NCI-H226 lung; 94.1% in the assay on NCI-H322M lung; 89% in the assay on HOP-62 NSCLC; 95.1% in the assay with NCI-H460 lung; 85.7% in the assay with HOP-92 NSCLC. The growth in the assay on NCI-H522 lung was 81.5%; in the assay on A549/ATCC NSCLC it was 99.1%; in the assay on 786-0 renal, 104%; in the assay on COLO 205 colon it was 99.6%; in the assay with DU-145 prostate it was 101%; in the assay with K-562 leukemia, 82.8%. The growth in the assay with MALME-3M melanoma was 96%; in the assay with MDA-MB-231 breast it was 85.8%; in the assay with RXF 393 renal, 109%; in the assay with SF-268 CNS it was 101%; with SF-295 CNS it was 98.6%; with SF-539 CNS, 98.1%. Besides, the results for the growth in the assay with UACC-257 melanoma and in the assay with M14 melanoma were 99.7% and 94.8%, respectively.

Take `N#Cc1c(N)nc(NCCO)nc1-c1ccc(F)cc1`: the growth with NCI-H23 lung is 96.7%; with NCI-H226 lung, 77.1%; with NCI-H322M lung it was 102%; in the assay with HOP-62 NSCLC it was 93.3%; in the assay with NCI-H460 lung, 103%; in the assay on HOP-92 NSCLC, 75.9%. Further, the growth with NCI-H522 lung was 86.6%; in the assay with A549/ATCC NSCLC, 71.8%; in the assay on 786-0 renal it was 97.1%; in the assay with COLO 205 colon, 92.5%; in the assay with DU-145 prostate, 113%; in the assay on K-562 leukemia it was 91.4%. Besides, the growth is 108% in the assay with MALME-3M melanoma; 104% in the assay on MDA-MB-231 breast; 93.5% in the assay with RXF 393 renal; 103% in the assay on SF-268 CNS; 99.1% with SF-295 CNS; 98.6% in the assay with SF-539 CNS. For the same compound, the growth is 90.6% in the assay on UACC-257 melanoma and 105% in the assay with M14 melanoma.

As for `O=C(c1ccccc1)c1c(/C=C/c2ccc(Cl)cc2)nc2ccccc2c1/C=C/c1cccs1`, the growth in the assay on NCI-H23 lung is 102%; with NCI-H226 lung, 92.4%; with NCI-H322M lung it was 89.4%; in the assay on HOP-62 NSCLC, 106%; with NCI-H460 lung it was 107%; with HOP-92 NSCLC, 87.3%. In addition, the growth was 88.6% in the assay on NCI-H522 lung; 92.9% with A549/ATCC NSCLC; 94.9% with 786-0 renal; 103% in the assay with COLO 205 colon; 107% with DU-145 prostate; 83.6% in the assay on K-562 leukemia. The growth in the assay on MALME-3M melanoma is 99.3%; in the assay with MDA-MB-231 breast, 94.4%; in the assay with RXF 393 renal, 104%; with SF-268 CNS, 93.5%; in the assay on SF-295 CNS it was 102%; in the assay on SF-539 CNS, 97.3%. Also, the growth in the assay on UACC-257 melanoma was 87.7%; with M14 melanoma, 96.8%.

On to `COc1cc(/C=N/Nc2ncc(-c3cc4cc5c(cc4o3)OCO5)s2)cc(OC)c1OC`, for which the growth with NCI-H23 lung is 53%; with NCI-H226 lung, 76.9%; in the assay on NCI-H322M lung, 103%; in the assay on HOP-62 NSCLC it was 81%; in the assay with NCI-H460 lung, 56.7%; in the assay with HOP-92 NSCLC, 85.3%. Also, the growth with NCI-H522 lung is 40%; in the assay with A549/ATCC NSCLC, 37.6%; in the assay with 786-0 renal, 84.5%; in the assay on COLO 205 colon, 46.4%; with DU-145 prostate, 48%; with K-562 leukemia, 30.1%. The growth in the assay on MALME-3M melanoma was 93.8%; in the assay on MDA-MB-231 breast, 46.5%; in the assay on RXF 393 renal it was 66.3%; with SF-268 CNS, 74.9%; in the assay with SF-295 CNS, 67.1%; in the assay with SF-539 CNS, 81.7%. The growth in the assay with UACC-257 melanoma was 42.2%; with M14 melanoma, 26.3%.

Consider `N=C1C(c2nc(-c3ccc(Br)cc3)cs2)=C(O)CN1Cc1cccnc1`, for which the growth is 81.9% with NCI-H23 lung; 98.8% with NCI-H226 lung; 50.2% with NCI-H322M lung; 43.6% in the assay on HOP-62 NSCLC; 66.7% in the assay on NCI-H460 lung; -47.3% (active) with HOP-92 NSCLC. Also, the growth in the assay on NCI-H522 lung was 68.4%; in the assay with A549/ATCC NSCLC, 60.6%; with 786-0 renal, 35.2%; in the assay on COLO 205 colon, 87.5%; in the assay with DU-145 prostate, 11.9%; with K-562 leukemia it was 49.8%. The growth is 34.1% with MALME-3M melanoma; 78.7% in the assay with MDA-MB-231 breast; 67.1% in the assay on RXF 393 renal; 38% in the assay on SF-268 CNS; 37.2% with SF-295 CNS; 60.5% in the assay with SF-539 CNS. The growth is 81% with UACC-257 melanoma and 69.3% with M14 melanoma.
